Compound activity from PubChem.
In the library only some 1.2% were active in any assay of this set; here they are far more common.
Avidin fluor: compound fluoresces at 488/530 nm on avidin beads | compound fluorescence 488/530 nm, flow cytometry; hits give high values | 0.38% of 220,000 active | fluorescence (KMESF) at 10 µM | AID 1775; in the data active = fluorescence above about 47
RGS4-Gao reg: human RGS4-Galphao interaction regulation; Multiplexed bead flow cytometry, RGS4-Galphao binding; actives lie on both sides; binding response (% of control), % at 10 µM; 0.33% of 220,000 active; in the data active = binding response below about 49% or above about 150%; inactive = in between;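 note: fluorescent Galphao activated with aluminum fluoride binding bead-coupled RGS4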
Target sequence (P09471 whole entry, looked up): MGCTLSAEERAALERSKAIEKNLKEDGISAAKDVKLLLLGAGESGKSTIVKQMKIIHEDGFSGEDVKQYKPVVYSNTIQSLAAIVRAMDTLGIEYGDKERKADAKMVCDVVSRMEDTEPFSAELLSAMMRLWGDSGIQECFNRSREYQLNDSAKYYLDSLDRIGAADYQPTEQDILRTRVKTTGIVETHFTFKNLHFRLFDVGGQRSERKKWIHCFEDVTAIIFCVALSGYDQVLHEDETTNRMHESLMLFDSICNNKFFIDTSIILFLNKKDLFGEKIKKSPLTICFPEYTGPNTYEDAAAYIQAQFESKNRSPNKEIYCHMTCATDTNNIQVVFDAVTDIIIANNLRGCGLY
RGS7-Gao: modulates binding of RGS7 to human Galphao; binding response (% of control), % at 10 µM; 0.35% of 220,000 active; Multiplexed bead flow cytometry; actives lie on both sides; AID 1439; in the data active = binding response below about 49% or above about 150%; inconclusive = no clear call, values can overlap the other calls; inactive = in between;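 note: fluorescent Galphao held in activated GDP-AlF4 state binding bead-coupled RGS7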
RGS16-Gao HTS: RGS16-Galphao interaction regulator (human) | AID 1441 | bead-based flow cytometry RGS16-Galphao binding, fluorescence; actives lie on both sides | O15492+P09471 | 0.38% of 220,000 active | binding response (% of control), % at 10 µM; call rule not given here;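 note: Galphao activated by GDP with aluminum fluoride before binding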
Target sequence (O15492 whole entry, looked up): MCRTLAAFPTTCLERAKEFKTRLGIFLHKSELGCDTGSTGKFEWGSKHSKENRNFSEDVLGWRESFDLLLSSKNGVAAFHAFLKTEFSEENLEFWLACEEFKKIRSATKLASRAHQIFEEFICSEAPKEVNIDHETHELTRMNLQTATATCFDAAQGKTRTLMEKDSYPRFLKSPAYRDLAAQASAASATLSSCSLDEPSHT
Target sequence (P09471 whole entry, looked up): as the sequence (P09471 whole entry, looked up) above
RGS8-Gao: regulators of human RGS8-Galphao interaction; P09471; multiplexed bead flow cytometry, RGS8-Galphao binding; actives lie on both sides; response (percent of control binding), % at 10 µM; 0.34% of 220,000 active; AID 1423; in the data active = response below about 60% or above about 140%; inactive = in between;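 note: Galphao activated as the GDP aluminium fluoride complex binding bead-coupled RGS8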
GSH bead fluor: compound fluoresces at 488/530 nm on GSH beads; GSH beads flow cytometry, compound fluorescence 488/530 nm; hits give high values; fluorescence (KMESF) at 10 µM; 0.25% of 190,000 active; AID 1776; in the data active = fluorescence above about 89;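 note: glutathione beads carrying GST-tagged Bcl family fusion proteins plus one bare bead set; values are compound well signal with DMSO vehicle wells as background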
The depositor's hits bear a star; ? = inconclusive; nt = no result given.

SMILES | Avidin fluor | RGS4-Gao reg | RGS7-Gao | RGS16-Gao HTS | RGS8-Gao | GSH bead fluor
CCOC(=O)C1CCN(C(=O)c2cc3c(=O)n4ccccc4nc3n2C)CC1 | 9 | 101.1 | ? | 100.4 | 100.7 | 21
Cc1cc(C)n(-c2nc3ccccc3c(=O)n2OCC(=O)N(C)C)n1 | 33 | 102.5 | 102.9 | 99.2 | 100.7 | 14
CCC(C)(C)NC(=O)c1cc(C(=O)OC)cc([N+](=O)[O-])c1 | 8 | 97.4 | 99.6 | 108.0 | 98.5 | 30
COc1cc(OC)c(-c2c3cc(O)c(=O)cc-3oc3cc(O)c(O)cc23)cc1OC | -1 | 36.8* | -3.2* | 30.1 | 32.2* | 283*
CC(Oc1cc(F)ccc1[N+](=O)[O-])C(=O)N(C)CC(=O)Nc1ccccc1C(F)(F)F (stereo not given) | 23 | 101.7 | 104.8 | 106.2 | 104.4 | 7
COc1cc(-c2nnc(-c3cc(OC)c(OC)c(OC)c3)o2)cc(OC)c1OC | 5 | 102.0 | 98.9 | 100.8 | 102.2 | 102*
Cc1cccc(OCCC(=O)OCC(=O)N2CCc3ccccc32)c1 | 54* | 103.6 | 116.2 | 105.9 | 103.3 | 21
COc1ccccc1C(=O)Nc1nnc(SCC(=O)Nc2ccc3c(c2)oc2ccccc23)s1 | 14 | 100.0 | 102.3 | 110.5 | 102.5 | 811*
Cc1cccc(NC(=O)CSc2nnc(-c3ccc(S(=O)(=O)N4CCOCC4)cc3)n2C)c1 | 68* | 104.8 | 115.9 | 103.3 | 101.0 | 12
CCCCN1CC(O)=C(c2nc3ccccc3s2)C1=N | 110* | 105.1 | 133.2 | 113.3 | 103.1 | 25
CCOC(=O)/C(C#N)=C/C1=C(N2CCOCC2)CC(C)(C)OC1 | 8 | 97.6 | ? | 96.9 | 100.2 | nt
CCc1ccc(OCC(=O)N(CC)CC)cc1 | 9 | 94.7 | 97.8 | 99.5 | 94.2 | 17
COCCNC(=O)C(OC(=O)C1=Cc2ccccc2OC1)C(C)C (stereo not given) | 10 | 103.1 | 101.6 | 104.3 | 100.9 | 13
CC1Cc2ccccc2N1C(=O)CSc1nnnn1C (stereo not given) | 3 | 94.5 | 101.7 | 37.5 | 94.1 | 251*
CCc1ccccc1NC(=O)Cn1cccc1C1=NC(c2ccccc2)CO1 (stereo not given) | 51* | 106.0 | 127.3 | 110.2 | 101.8 | 21
NC(=O)c1oc2ccccc2c1NC(=O)c1ccccc1 | 7 | 98.0 | 98.3 | 98.0 | 100.2 | 259*
CC1Cc2ccccc2N1C(=S)NC(=O)c1ccco1 (stereo not given) | 11 | 100.6 | ? | 98.9 | 98.5 | 15
FC(F)(F)Oc1ccc(NC(=S)Nc2ccccc2N2CCOCC2)cc1 | 7 | 106.8 | ? | 103.5 | 105.4 | nt
COc1ccc(CN2CCN(c3ccc(F)cc3)CC2)c(OC)c1OC | 67* | 117.3 | 138.5 | 108.3 | 102.3 | 8
COc1cc(N2CCCC2)c(OC)cc1/C=C(/C#N)c1ccc(Br)cc1 | 59* | 129.5 | 129.0 | 170.3 | 94.8 | 74
COc1ccccc1NC(=O)NCCCl | 92* | 103.7 | 137.1 | 108.3 | 99.8 | 12
O=C(COC(=O)CCc1nc2ccccc2c(=O)[nH]1)Nc1ccc(Cl)cn1 | 49* | 125.8 | ? | 93.5 | 91.5 | nt
c1coc(CSc2ncnc3c2oc2ccccc23)c1 | 3 | 100.0 | ? | 99.2 | 99.9 | nt
CSc1ccccc1NC(=O)CN(C)CC(=O)Nc1c(F)cccc1F | 58* | 131.8 | 120.8 | 105.5 | 103.3 | 11
COC(=O)CC(NC(=O)c1cccs1)c1ccc(OC)c(OC)c1 (stereo not given) | 9 | 98.7 | 100.6 | 97.8 | 98.6 | 13
SMILES | Avidin fluor | RGS4-Gao reg | RGS7-Gao | RGS16-Gao HTS | RGS8-Gao | GSH bead fluor
O=C1CC(c2ccccc2)=Nc2ccccc2N1 | 13 | 103.1 | 100.3 | 96.9 | 101.0 | 37
COc1ccccc1-c1cc(C(=O)NCc2ccccc2)no1 | 48* | 101.3 | 102.7 | 100.0 | 100.5 | 15
CN(Cc1cc(=O)[nH]c2ccccc12)C(=O)c1ccccc1 | 7 | 99.2 | 93.8 | 100.6 | 101.6 | 271*
O=C(CSc1nnnn1C1CCCC1)Nc1ccc(F)cc1 | 89* | 109.4 | 129.1 | 108.0 | 107.3 | 37
COc1ccc(CNC(=O)c2cnn3c(C(F)F)cc(C)nc23)cc1 | 94* | 103.3 | 131.7 | 87.5 | 94.8 | 11
Cc1ccc(NC(C#N)c2ccccc2OCc2ccccc2)cc1 (stereo not given) | 27 | 99.7 | 102.1 | 129.8 | 109.6 | 25
COc1cc(CN2CCN(c3cccc(C)c3C)CC2)cc(Br)c1O | 8 | 101.9 | 102.3 | 106.1 | 103.0 | 272*
O=C(Cn1cncn1)N/N=C/c1cccc2ccccc12 | 3 | 92.3 | 98.8 | 45.2 | 79.2 | 21
CC1=NCCN1CCNC(=O)Nc1ccc(F)cc1 | 8 | 119.8 | ? | 108.7 | 113.1 | nt
Cc1ccc(-c2nn3c(C)nnc3c3ccccc23)cc1S(=O)(=O)NC(C)(C)CO | 11 | 102.7 | 103.8 | 109.1 | 103.5 | 10
CC(C)OP(=O)(c1ccc(N(C)C)cc1)C(O)c1ccccc1F (stereo not given) | 4 | 86.0 | 90.6 | 88.6 | 99.5 | 103*
CC(=O)NC(Cc1cccc(F)c1)C(=O)NC1CCN(C(=O)c2ccc(C)cc2)CC1 (stereo not given) | 11 | 95.6 | 93.7 | 95.2 | 97.4 | 18
O=C1CSC(=S)N1c1cccnc1 | 7 | 99.7 | 97.6 | 99.2 | 101.1 | 266*
Cc1ccc(CNC(=O)c2cnc(-c3ccccn3)nc2C(F)(F)F)cc1 | 7 | 105.1 | 102.0 | 99.3 | 102.4 | 276*
Cc1ccc(/C=C/C(=O)N2CCN(S(=O)(=O)/C=C/c3ccccc3)CC2)o1 | 9 | 111.4 | ? | 105.0 | 105.5 | nt
CCOc1cc(/C=C(/NC(C)=O)C(=O)O)cc(Cl)c1OCc1cccc(Br)c1 | 8 | 104.0 | ? | 103.5 | 100.9 | nt
Cc1nnc(-c2cnn(-c3ccccc3)c2N)n1Cc1ccncc1 | 78* | 104.7 | 121.9 | 106.1 | 99.9 | 13
Cn1nnc(NC(=O)CSc2ccc(Cl)cc2)n1 | 48* | 99.0 | 105.2 | 98.1 | 99.5 | 25
C/C(=N\NC(=O)COc1cccc(Cl)c1)c1ccc2c(c1)OCCO2 | 19 | 110.4 | 105.4 | 107.6 | 99.2 | 314*
Cc1ccc(-c2ccc(OCC(=O)N3CCOCC3)cc2)cc1 | 16 | 100.6 | 103.7 | 103.1 | 106.0 | 31
S=C(Nc1ccc2nc(-c3ccccn3)c(-c3ccccn3)nc2c1)N1CCCCC1 | 9 | 100.1 | 98.8 | 100.9 | 99.7 | 14
CCN(CC)c1ccc(/C=C2\C(=O)c3ccc(C(=O)O)cc3C2=O)cc1 | 13 | 96.8 | 94.9 | 98.0 | 97.7 | 306*
Cc1ccc(NC(=O)CS(=O)CC(=O)NC(C)CCc2ccco2)cc1Cl (stereo not given) | 72* | 97.3 | 115.6 | 97.8 | 96.6 | 26
Cc1ccc2cc(CCl)c(Cl)nc2c1 | 8 | 97.3 | ? | 102.1 | 100.9 | nt
